Reference: PubChem BioAssay (Tox21)
Results filed as inconclusive are left out. Activity calls are given as the source filed them. Calls come from the whole dose curve; as a rule, active = well fitted activation curve with a large enough effect in the repeat runs; inconclusive = weak or mixed curves, or effect the other way; inactive = no such curve, though single readings can be large or run the other way.

Assay: qHTS assay to identify small molecule agonists of the estrogen related receptor signaling pathway with the pleiotropic PPARgamma coactivator (PGC) from Tox21 10K library (AID 1224842); note: nearly all actives have a fitted effect of over 15% in size
Settings: PGC/ERR reporter cell line, luciferase ONE-Glo, 18 h; series mostly up to 92.4 µM
Text: National Center for Advancing Translational Sciences [NCATS] NIH Chemical Genomics Center [NCGC] U.S. Environmental Protection Agency [EPA] National Institutes of Environmental Health Sciences [NIEHS] National Toxicology Program [NTP] Assay overview: Estrogen related receptors (ERRs), the first orphan nuclear receptors discovered, play an important role in the control of cellular energy metabolism. ERRs are required for high-energy production in response to the environmental challenges. The pleiotropic PPARgamma coactivator (PGC) is a major partner of ERR and a key regulator in energy homeostasis. Together they have been implicated in the etiology of metabolic disorders such as Type 2 diabetes and metabolic syndrome. ERR-alpha was also identified as an adverse marker for breast cancer progression; ERR-alpha-positive tumors have a poor prognosis. To screen and to identify environmental compounds that perturb the PGC/ERR signaling pathways could provide valuable information for potential therapeutic or preventive measures in the treatment of metabolic disease. For identifying PGC/ERR agonists, PGC/ERR cell line (provided by NTP) has been used to screen Tox21 10K library.
Assay Protocol Summary: The PGC/ERR cells were dispensed at 2,000 cells/5 ul/well in 1536-well white plates using a Multidrop dispenser. After the assay plates were incubated at a 37 C/5% CO2 incubator for 6 hours, 23 nL of compounds dissolved in DMSO, positive and negative controls or DMSO only was transferred to the assay plate by a pin tool. The plates were incubated at 37 C for 18 hours. 4 ul/well of One-Glo reagent was added into the assay plates using a Flying Reagent Dispenser. After 30-minute incubation at room temperature, the luminescence intensity in the plates was measured using a ViewLux plate reader.
With `CSCCC=O` the outcome was “inactive”.
In the case of `N[C@@H](Cc1cc(I)c(Oc2cc(I)c(O)c(I)c2)c(I)c1)C(=O)O`, the outcome is reported as “inactive”.
In the case of `COCCCOc1ccnc(CS(=O)c2nc3ccccc3[nH]2)c1C` (configuration not stated), the outcome is reported as “inactive”.
In the case of `O=c1[nH]nnc2ccccc12`, the outcome is reported as “inactive”.
For `Cc1cccc(O)c1`, the outcome was “inactive”.
In the case of `CCCCCCCCCCCCc1ccccc1`, the outcome is reported as “inactive”.
In the case of `CN(C)CCCN`, the outcome is reported as “inactive”.
With `CC(=O)CC(=O)Nc1ccccc1C` the outcome was “inactive”.
With `O=C(O)c1ccccc1C(c1ccc(O)cc1)c1ccc(O)cc1` the outcome was “inactive”.
With `CC[C@H](C)C(=O)O[C@H]1C[C@@H](C)C=C2C=C[C@H](C)[C@H](CC[C@@H]3C[C@@H](O)CC(=O)O3)[C@H]21` the outcome was “inactive”.
With `OCCOCCOCCO` the outcome was “inactive”.
With `O=P(OC(CCl)CCl)(OC(CCl)CCl)OC(CCl)CCl` the outcome was “inactive”.
With `COS(C)(=O)=O` the outcome was “inactive”.
With `OCC(CO)(CBr)CBr` the outcome was “inactive”.
In the case of `O=C(O)CCCC[C@@H]1SC[C@@H]2NC(=O)N[C@@H]21`, the outcome is reported as “inactive”.
With `COc1ccc(Nc2ccccc2)c(C)c1` the outcome was “inactive”.
In the case of `CC(C)(N)CO`, the outcome is reported as “inactive”.
In the case of `CC1=C(C)S(=O)(=O)CCS1(=O)=O`, the outcome is reported as “inactive”.
For `O=C(CC(C(=O)OC1CCCCC1)S(=O)(=O)O)OC1CCCCC1` (configuration not stated), the outcome was “inactive”.
For `CCCCCCCCCCCCCCCO`, the outcome was “inactive”.
In the case of `ON=C1CCCCC1`, the outcome is reported as “inactive”.
In the case of `Cc1cccnc1`, the outcome is reported as “inactive”.
For `C[C@H]1C[C@@H]2[C@H]([C@@H](O)C[C@@]3(C)[C@H]2CC[C@]3(O)C(=O)CO)[C@@]2(C)C=CC(=O)C=C12`, the outcome was “inactive”.
For `Nc1cc([N+](=O)[O-])ccc1O`, the outcome was “inactive”.
With `C=C(C)C(=O)O[C@H]1C[C@@H]2CC[C@@]1(C)C2(C)C` the outcome was “inactive”.
In the case of `CCCCC(CC)COC(=O)C(C#N)=C(c1ccccc1)c1ccccc1` (configuration not stated), the outcome is reported as “inactive”.
With `OC[C@H]1O[C@@](CO)(O[C@H]2O[C@H](CO)[C@@H](O)[C@H](O)[C@H]2O)[C@@H](O)[C@@H]1O` the outcome was “inactive”.
For `Fc1ccc(Br)cc1`, the outcome was “inactive”.
For `Nc1ccccc1[N+](=O)[O-]`, the outcome was “inactive”.
For `CC(C)CC(=O)CC(C)C`, the outcome was “inactive”.
For `CCCCC(CC)COC(=O)CS` (configuration not stated), the outcome was “inactive”.
With `CCC(O)OCCCOC` (configuration not stated) the outcome was “inactive”.
For `CN(C)CCOCCN(C)C`, the outcome was “inactive”.
In the case of `c1ccc2c(c1)ccc1ccccc12`, the outcome is reported as “inactive”.
With `CCC(O)OC(O)CC` (configuration not stated) the outcome was “inactive”.
In the case of `CCc1cccc(C)c1N`, the outcome is reported as “inactive”.
With `O=C(Oc1ccccc1)c1ccccc1` the outcome was “inactive”.
